# What was measured:
# Experiment in all cases: DAPPL (digital affinity profiling via proximity ligation, sequencing); 10 mM Tris-HCl pH 7.5, 50 mM NaCl, 1 mM DTT, 4% glycerol, room temperature, 30 min; GST-TFs on glutathione beads, 16-mer random dsDNA library, 0.1% formaldehyde crosslink after washing; high values mean tight binding
# FLI1 = molecular target: T1, FLI1 (Homo sapiens, UniProt Q01543 1-452); details: protein: recombinant; tags: N-terminal GST; dsDNA, one strand shown
# T1 sequence: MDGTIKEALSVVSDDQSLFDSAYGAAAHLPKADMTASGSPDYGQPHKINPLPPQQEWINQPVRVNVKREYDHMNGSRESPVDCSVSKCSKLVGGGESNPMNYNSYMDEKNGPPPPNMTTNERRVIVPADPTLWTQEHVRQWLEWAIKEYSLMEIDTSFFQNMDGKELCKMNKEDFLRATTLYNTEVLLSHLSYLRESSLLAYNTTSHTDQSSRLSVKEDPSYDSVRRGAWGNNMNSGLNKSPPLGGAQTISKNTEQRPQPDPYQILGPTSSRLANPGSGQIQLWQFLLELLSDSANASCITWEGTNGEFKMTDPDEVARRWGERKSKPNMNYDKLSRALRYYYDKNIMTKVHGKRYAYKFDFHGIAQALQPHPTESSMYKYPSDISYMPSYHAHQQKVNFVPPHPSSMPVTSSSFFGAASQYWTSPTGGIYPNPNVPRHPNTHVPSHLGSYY
# Summary of the method: (§1)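 Pools of DNA-barcoded human transcription factors, expressed in yeast as GST fusions on glutathione beads and combined with a tag-only sample, were incubated with 200 nmole of a 16-mer random double-stranded DNA library. Incubation took 30 min at room temperature in Tris/NaCl/DTT/glycerol buffer and was followed by washing, 0.1% formaldehyde crosslinking, proximity ligation (BsaI/T4 ligase, 1 h, 37 °C), PCR amplification and sequencing on an Illumina NextSeq500. Binding signal is the ratio of a hexamer's read frequency for a factor to its frequency for the tag-only sample.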
# ELK1 = molecular target: T2, ELK1 (Homo sapiens, UniProt P19419 1-428); details: protein: recombinant; tags: N-terminal GST; dsDNA, one strand shown
# T2 sequence: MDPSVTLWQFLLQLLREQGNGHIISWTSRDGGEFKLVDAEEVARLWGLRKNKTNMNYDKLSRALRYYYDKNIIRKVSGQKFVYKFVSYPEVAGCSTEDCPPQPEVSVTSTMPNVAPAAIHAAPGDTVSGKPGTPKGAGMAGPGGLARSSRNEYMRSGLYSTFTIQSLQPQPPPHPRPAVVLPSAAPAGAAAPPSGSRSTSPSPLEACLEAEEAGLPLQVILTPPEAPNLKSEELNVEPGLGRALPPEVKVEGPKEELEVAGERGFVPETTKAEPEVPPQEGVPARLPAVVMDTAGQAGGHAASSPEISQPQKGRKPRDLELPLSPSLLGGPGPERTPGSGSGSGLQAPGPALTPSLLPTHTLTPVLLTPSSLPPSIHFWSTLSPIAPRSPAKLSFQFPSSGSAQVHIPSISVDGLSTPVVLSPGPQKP
# Summary of the method: as §1
# GABPA = molecular target: T3, GABPA (Homo sapiens, UniProt Q06546 1-454); details: protein: recombinant; tags: N-terminal GST; dsDNA, one strand shown
# T3 sequence: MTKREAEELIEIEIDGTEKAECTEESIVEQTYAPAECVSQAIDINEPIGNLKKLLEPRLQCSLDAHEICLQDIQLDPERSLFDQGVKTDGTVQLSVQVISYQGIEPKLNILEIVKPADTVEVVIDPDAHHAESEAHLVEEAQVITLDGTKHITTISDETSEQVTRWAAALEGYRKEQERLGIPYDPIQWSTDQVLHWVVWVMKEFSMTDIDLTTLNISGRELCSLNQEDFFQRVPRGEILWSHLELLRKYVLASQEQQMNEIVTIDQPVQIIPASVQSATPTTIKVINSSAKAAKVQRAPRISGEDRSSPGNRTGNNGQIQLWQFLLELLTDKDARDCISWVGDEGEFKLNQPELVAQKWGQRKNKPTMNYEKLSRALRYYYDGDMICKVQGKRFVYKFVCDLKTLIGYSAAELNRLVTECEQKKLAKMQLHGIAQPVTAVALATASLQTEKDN
# Summary of the method: as §1
# ERG = molecular target: T4, ERG (Homo sapiens, UniProt P11308 1-479); details: protein: recombinant; tags: N-terminal GST; dsDNA, one strand shown
# T4 sequence: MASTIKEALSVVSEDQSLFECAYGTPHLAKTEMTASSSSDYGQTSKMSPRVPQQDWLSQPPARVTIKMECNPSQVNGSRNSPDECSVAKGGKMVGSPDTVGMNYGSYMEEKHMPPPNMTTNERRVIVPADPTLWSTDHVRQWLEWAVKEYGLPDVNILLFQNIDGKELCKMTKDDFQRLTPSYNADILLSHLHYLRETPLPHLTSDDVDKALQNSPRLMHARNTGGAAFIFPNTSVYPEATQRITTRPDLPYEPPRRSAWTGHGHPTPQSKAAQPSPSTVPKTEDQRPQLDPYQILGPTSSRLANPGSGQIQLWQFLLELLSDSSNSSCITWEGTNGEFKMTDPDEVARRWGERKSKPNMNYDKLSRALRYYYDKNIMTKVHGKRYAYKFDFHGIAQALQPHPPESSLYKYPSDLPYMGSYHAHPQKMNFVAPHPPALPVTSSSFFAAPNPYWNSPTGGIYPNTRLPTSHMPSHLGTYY
# Summary of the method: as §1
# ELF1 = ELF1 (Homo sapiens, UniProt P32519 1-619); details: protein: recombinant; tags: N-terminal GST; dsDNA, one strand shown
# Summary of the method: as §1
# EHF = molecular target: T5, EHF (Homo sapiens, UniProt Q9NZC4 1-300); details: protein: recombinant; tags: N-terminal GST; dsDNA, one strand shown
# T5 sequence: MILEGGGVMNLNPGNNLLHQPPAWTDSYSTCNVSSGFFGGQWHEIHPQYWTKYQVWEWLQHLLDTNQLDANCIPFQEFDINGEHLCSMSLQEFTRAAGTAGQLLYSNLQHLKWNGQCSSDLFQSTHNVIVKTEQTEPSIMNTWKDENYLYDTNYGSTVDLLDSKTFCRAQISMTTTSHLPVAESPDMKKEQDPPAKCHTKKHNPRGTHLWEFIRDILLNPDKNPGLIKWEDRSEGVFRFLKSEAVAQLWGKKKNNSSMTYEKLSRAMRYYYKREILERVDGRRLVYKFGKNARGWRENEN
# Summary of the method: as §1
# SPI1 = SPI1 (Homo sapiens, UniProt P17947 1-270); details: protein: recombinant; tags: N-terminal GST; dsDNA, one strand shown
# Summary of the method: as §1
# SPIB = SPIB (Homo sapiens, UniProt Q01892 1-262); details: protein: recombinant; tags: N-terminal GST; dsDNA, one strand shown
# Summary of the method: as §1
# ELK3 = molecular target: T6, ELK3 (Homo sapiens, UniProt P41970 1-407); details: protein: recombinant; tags: N-terminal GST; dsDNA, one strand shown
# T6 sequence: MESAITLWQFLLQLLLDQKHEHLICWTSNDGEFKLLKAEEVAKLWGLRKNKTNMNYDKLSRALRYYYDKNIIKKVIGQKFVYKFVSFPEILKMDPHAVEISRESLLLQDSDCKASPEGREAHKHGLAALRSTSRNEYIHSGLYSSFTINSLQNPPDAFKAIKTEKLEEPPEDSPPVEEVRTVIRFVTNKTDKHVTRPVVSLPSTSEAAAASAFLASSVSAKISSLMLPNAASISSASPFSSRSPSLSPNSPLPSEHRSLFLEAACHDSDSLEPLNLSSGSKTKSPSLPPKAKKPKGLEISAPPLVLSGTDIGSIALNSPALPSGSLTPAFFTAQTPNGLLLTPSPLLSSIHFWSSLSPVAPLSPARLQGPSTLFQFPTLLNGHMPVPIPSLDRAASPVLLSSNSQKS
# Summary of the method: as §1
# FEV = molecular target: T7, FEV (Homo sapiens, UniProt Q99581 1-238); details: protein: recombinant; tags: N-terminal GST; dsDNA, one strand shown
# T7 sequence: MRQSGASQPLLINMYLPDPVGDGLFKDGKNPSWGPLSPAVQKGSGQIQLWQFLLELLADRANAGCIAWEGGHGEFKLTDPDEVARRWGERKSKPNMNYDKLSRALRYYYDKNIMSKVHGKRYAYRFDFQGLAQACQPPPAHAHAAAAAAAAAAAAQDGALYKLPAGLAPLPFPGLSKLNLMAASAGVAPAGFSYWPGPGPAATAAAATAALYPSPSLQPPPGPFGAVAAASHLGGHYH
# Summary of the method: as §1
# ETV5 = ETV5 (Homo sapiens, UniProt P41161 1-510); details: protein: recombinant; tags: N-terminal GST; dsDNA, one strand shown
# Summary of the method: as §1
# HSF1 = HSF1 (Homo sapiens, UniProt Q00613 1-529); details: protein: recombinant; tags: N-terminal GST; chain copies: 3; dsDNA, one strand shown
# Summary of the method: as §1
# SPIC = molecular target: T8, SPIC (Homo sapiens, UniProt Q8N5J4 1-248); details: protein: recombinant; tags: N-terminal GST; dsDNA, one strand shown
# T8 sequence: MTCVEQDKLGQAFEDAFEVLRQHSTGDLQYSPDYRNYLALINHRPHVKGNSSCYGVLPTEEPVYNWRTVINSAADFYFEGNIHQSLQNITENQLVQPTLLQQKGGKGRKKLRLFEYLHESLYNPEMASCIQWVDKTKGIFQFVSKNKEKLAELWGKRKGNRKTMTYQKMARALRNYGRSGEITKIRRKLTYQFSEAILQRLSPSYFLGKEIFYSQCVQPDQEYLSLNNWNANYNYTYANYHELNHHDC
# Summary of the method: as §1
# ELF4 = ELF4 (Homo sapiens, UniProt Q99607 1-663); details: protein: recombinant; tags: N-terminal GST; dsDNA, one strand shown
# Summary of the method: as §1
# ELK4 = molecular target: T9, ELK4 (Homo sapiens, UniProt P28324-2 1-405); details: protein: recombinant; tags: N-terminal GST; dsDNA, one strand shown
# T9 sequence: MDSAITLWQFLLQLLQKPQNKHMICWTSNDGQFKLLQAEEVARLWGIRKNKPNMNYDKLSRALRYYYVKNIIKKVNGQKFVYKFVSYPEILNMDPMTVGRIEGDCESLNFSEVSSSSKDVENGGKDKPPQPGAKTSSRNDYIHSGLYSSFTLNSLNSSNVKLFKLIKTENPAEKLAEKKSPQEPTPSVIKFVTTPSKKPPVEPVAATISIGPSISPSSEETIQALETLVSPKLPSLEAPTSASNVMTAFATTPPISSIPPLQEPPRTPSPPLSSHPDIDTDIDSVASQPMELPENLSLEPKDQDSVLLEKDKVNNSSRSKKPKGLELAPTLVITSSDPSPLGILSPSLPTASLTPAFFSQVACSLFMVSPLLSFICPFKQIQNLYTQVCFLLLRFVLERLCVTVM
# Summary of the method: as §1
# ETV2 = molecular target: T10, ETV2 (Homo sapiens, UniProt O00321 1-342); details: protein: recombinant; tags: N-terminal GST; dsDNA, one strand shown
# T10 sequence: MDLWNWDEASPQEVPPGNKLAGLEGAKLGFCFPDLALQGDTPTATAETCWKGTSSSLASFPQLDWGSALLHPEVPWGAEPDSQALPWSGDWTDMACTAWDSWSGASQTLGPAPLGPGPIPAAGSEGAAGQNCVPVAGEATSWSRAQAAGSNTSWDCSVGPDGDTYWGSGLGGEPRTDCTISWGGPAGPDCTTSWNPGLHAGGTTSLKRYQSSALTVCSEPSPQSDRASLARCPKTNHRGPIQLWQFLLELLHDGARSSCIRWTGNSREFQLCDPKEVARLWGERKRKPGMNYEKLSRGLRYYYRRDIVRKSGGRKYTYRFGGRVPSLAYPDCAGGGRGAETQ
# Summary of the method: as §1
# ELF3 = molecular target: T11, ELF3 (Homo sapiens, UniProt P78545 1-371); details: protein: recombinant; tags: N-terminal GST; dsDNA, one strand shown
# T11 sequence: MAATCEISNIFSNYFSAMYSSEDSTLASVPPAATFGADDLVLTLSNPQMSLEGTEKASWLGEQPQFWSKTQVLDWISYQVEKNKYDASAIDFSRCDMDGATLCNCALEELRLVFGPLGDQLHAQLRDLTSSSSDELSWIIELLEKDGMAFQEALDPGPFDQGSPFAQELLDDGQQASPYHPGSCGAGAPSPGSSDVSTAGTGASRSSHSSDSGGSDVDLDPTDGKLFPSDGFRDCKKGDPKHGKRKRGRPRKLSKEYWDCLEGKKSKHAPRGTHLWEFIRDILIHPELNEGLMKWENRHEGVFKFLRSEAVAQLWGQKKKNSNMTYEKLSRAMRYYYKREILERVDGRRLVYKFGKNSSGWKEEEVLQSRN
# Summary of the method: as §1
# CRX = CRX (Homo sapiens, UniProt O43186 1-299); details: protein: recombinant; tags: N-terminal GST; dsDNA, one strand shown
# Summary of the method: as §1
# ETV1 = ETV1 (Homo sapiens, UniProt P50549 1-477); details: protein: recombinant; tags: N-terminal GST; dsDNA, one strand shown
# Summary of the method: as §1
# Sequence of ETV5 (P41161 whole entry): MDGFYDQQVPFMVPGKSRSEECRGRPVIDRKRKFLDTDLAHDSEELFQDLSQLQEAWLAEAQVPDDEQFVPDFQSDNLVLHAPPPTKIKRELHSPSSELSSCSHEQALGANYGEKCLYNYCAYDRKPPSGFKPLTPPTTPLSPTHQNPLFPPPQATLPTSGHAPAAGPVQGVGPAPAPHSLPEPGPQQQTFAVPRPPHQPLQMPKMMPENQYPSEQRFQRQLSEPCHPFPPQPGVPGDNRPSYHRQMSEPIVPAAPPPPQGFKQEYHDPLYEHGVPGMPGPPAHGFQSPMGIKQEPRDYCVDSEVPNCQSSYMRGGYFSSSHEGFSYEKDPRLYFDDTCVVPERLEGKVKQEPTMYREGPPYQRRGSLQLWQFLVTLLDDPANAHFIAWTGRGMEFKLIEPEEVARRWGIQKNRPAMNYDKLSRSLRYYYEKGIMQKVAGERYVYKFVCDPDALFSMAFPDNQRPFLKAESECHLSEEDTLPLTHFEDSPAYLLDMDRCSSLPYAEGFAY
# Sequence of HSF1 (Q00613 whole entry): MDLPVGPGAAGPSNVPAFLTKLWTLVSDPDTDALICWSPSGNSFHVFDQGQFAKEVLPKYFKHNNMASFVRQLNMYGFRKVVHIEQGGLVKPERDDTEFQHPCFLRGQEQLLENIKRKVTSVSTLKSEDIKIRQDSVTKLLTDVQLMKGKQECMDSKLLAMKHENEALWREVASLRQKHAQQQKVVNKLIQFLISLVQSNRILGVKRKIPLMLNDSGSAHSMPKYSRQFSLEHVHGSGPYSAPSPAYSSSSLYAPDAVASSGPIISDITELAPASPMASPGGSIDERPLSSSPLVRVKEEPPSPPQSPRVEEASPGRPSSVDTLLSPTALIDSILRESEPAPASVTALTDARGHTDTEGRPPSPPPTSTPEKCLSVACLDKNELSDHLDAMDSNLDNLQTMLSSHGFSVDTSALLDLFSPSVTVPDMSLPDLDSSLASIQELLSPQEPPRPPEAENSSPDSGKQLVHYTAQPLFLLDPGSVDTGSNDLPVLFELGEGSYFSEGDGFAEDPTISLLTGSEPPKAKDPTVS
# Sequence of ELF4 (Q99607 whole entry): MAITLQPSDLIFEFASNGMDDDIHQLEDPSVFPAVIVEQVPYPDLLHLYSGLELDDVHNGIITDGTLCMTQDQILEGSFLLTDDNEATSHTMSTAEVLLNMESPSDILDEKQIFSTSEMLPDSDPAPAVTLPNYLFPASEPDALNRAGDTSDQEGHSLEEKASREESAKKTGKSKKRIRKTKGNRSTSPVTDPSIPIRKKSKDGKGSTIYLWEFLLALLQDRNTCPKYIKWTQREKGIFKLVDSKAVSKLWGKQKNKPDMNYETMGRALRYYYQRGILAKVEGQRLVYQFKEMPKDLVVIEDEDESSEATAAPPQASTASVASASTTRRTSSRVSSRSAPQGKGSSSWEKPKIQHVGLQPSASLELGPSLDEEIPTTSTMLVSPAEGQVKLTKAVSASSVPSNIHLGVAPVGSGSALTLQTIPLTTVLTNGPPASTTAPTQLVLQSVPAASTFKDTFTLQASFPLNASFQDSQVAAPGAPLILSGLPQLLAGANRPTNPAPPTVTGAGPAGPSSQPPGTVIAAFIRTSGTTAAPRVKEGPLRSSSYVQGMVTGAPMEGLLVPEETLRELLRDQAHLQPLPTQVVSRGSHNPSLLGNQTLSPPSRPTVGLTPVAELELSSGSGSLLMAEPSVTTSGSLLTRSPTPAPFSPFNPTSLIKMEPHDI
# Sequence of SPIB (Q01892 whole entry): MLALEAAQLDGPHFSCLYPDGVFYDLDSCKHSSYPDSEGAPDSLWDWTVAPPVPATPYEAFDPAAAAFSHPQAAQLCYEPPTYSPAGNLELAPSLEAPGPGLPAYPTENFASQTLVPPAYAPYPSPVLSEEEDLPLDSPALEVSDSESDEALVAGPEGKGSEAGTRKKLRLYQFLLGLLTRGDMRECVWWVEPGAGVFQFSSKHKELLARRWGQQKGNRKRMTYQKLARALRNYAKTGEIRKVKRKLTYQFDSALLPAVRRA
# Sequence of ETV1 (P50549 whole entry): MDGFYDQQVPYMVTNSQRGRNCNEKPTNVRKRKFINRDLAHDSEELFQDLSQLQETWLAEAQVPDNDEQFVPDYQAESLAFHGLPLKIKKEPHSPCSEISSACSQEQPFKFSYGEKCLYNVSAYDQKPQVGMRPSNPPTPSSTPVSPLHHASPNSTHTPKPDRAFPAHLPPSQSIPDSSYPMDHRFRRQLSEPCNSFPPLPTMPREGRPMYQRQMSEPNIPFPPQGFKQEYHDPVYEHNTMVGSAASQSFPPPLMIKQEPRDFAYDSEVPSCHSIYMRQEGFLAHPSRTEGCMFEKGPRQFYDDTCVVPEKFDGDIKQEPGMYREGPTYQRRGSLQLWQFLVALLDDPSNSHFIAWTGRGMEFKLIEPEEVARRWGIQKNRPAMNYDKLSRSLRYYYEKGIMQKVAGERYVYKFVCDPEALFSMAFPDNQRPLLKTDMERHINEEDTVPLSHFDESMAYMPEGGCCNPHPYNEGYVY
# Sequence of ELF1 (P32519 whole entry): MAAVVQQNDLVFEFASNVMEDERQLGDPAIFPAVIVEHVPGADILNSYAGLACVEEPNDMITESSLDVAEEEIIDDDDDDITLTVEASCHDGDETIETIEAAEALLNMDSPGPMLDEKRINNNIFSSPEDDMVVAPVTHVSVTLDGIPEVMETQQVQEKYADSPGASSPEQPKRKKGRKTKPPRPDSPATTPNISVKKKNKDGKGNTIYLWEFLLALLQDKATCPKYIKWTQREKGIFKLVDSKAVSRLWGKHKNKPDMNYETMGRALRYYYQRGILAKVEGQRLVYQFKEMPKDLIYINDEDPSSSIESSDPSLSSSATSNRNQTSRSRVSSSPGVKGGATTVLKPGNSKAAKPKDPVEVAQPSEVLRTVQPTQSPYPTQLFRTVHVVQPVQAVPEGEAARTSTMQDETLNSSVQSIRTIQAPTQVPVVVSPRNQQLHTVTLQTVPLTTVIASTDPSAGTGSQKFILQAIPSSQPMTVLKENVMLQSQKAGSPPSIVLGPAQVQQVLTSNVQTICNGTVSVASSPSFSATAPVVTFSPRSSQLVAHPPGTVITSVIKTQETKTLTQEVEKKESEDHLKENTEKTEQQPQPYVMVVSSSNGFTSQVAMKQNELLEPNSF
# Sequence of CRX (O43186 whole entry): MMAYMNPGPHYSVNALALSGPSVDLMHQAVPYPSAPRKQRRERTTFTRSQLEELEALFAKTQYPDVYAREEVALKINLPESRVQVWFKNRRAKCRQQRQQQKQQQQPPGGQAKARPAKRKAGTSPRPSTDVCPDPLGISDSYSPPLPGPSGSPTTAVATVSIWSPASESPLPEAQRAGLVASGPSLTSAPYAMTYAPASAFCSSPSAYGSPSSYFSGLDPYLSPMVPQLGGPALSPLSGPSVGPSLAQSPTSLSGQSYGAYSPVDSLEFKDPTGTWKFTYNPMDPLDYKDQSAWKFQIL
sequence,measurement,setting,value
TCCCCT,binding signal,FLI1,"1.59 fold enrichment (6-mer frequency, TF over GST control)"
same,binding signal,ELK1,"1.66 fold enrichment (6-mer frequency, TF over GST control)"
same,binding signal,GABPA,"1.61 fold enrichment (6-mer frequency, TF over GST control)"
same,binding signal,ERG,"1.72 fold enrichment (6-mer frequency, TF over GST control)"
same,binding signal,ELF1,"1.74 fold enrichment (6-mer frequency, TF over GST control)"
same,binding signal,EHF,"1.67 fold enrichment (6-mer frequency, TF over GST control)"
same,binding signal,SPI1,"2.29 fold enrichment (6-mer frequency, TF over GST control)"
same,binding signal,SPIB,"1.8 fold enrichment (6-mer frequency, TF over GST control)"
same,binding signal,ELK3,"1.86 fold enrichment (6-mer frequency, TF over GST control)"
same,binding signal,FEV,"1.71 fold enrichment (6-mer frequency, TF over GST control)"
same,binding signal,ETV5,"1.72 fold enrichment (6-mer frequency, TF over GST control)"
same,binding signal,HSF1,"1.56 fold enrichment (6-mer frequency, TF over GST control)"
same,binding signal,SPIC,"1.88 fold enrichment (6-mer frequency, TF over GST control)"
same,binding signal,ELF4,"1.83 fold enrichment (6-mer frequency, TF over GST control)"
same,binding signal,ELK4,"1.55 fold enrichment (6-mer frequency, TF over GST control)"
same,binding signal,ETV2,"1.57 fold enrichment (6-mer frequency, TF over GST control)"
same,binding signal,ELF3,"1.78 fold enrichment (6-mer frequency, TF over GST control)"
same,binding signal,CRX,"1.92 fold enrichment (6-mer frequency, TF over GST control)"
same,binding signal,ETV1,"1.75 fold enrichment (6-mer frequency, TF over GST control)"

# Source: paper PMC7862700, “An all-to-all approach to the identification of sequence-specific readers for epigenetic DNA modifications on cytosine”
